# Source: PubChem BioAssay AID463173 (ICCB-Longwood Screening Facility, Harvard Medical School, 2010)
# The campaign covered roughly 52,000 compounds. About 4,300 (8.3%) were called active. The entries come from a sample that favours actives as a whole. Values without a mark were called inactive. Cut-off read from the data, not from the text of the source: active = survival mostly below about 52% (no sharp cut-off); inactive = mostly above about 56%.
# System: DeltatarO mutant
# Assay: S. aureus survival, RN4220 and DeltatarO strains – OD600, teichoic acid synthesis inhibitors, primary screen (AID 463173)
# Conditions: S. aureus RN4220 wild type/DeltatarO growth, OD600, 18 h, stronger effect = lower value, screened at 18.75 µg/mL (by protocol)
row,Compound,survival
1,COc1cc(NC(=O)CCc2c(C)nc3c4c(C)cc(C)nc4nn3c2C)cc(OC)c1,74%
2,COc1ccc(NC(=O)N2CCN3CCCCC3C2)cc1OC (centres undefined),99%
3,Cc1ccc2c(CC(=O)Nc3ccc(S(=O)(=O)N4CCCCC4C)cc3)coc2c1C (centres undefined),53%
4,COc1ccc(NC(=O)c2ccc3oc(=O)c(S(=O)(=O)c4ccc(C)cc4)cc3c2)cc1OC,90%
5,Cc1ccc(NC(=O)C2CCCN(c3cnccn3)C2)cc1Cl (centres undefined),75%
6,CC(=O)c1cccc(NC(=O)c2cc(-c3ccc(Cl)s3)nc3ccccc23)c1,77%
7,Cc1ccc(Cl)cc1NC(=O)CCCn1c(=O)c2cccn2c2cccnc21,100%
8,Cc1ccccc1CNC(=O)c1ccc(CSc2nc3cccnc3n2Cc2ccccc2)cc1,55%
9,CCOc1ccc(OCC)c(NC(=O)C(NS(=O)(=O)c2cccs2)c2ccccc2)c1 (centres undefined),66%
10,CCOC(=O)c1ccccc1NC(=O)c1ccc2c(Cl)c3c(nc2c1)CCC3,96%
11,O=C(Nc1sc2c(c1C(=O)NCc1ccccc1)CCCC2)c1cc(=O)c2cc(Cl)ccc2o1,49%
12,CC(=O)N1CCc2c(sc(NC(=O)CSc3ccc(C)cc3)c2-c2nc3ccccc3s2)C1,92%
13,CCCSc1nc2sc3c(c2c(=O)n1-c1ccc(C)c(Cl)c1)CCN(C(C)=O)C3,81%
14,Cc1cccn2c(=O)c(C(=O)NCc3ccc(F)cc3)c(O)nc12,119%
15,Cc1cn2c(=O)cc(COC(=O)c3cccc(NC(=O)C(C)Oc4ccccc4)c3)nc2s1 (centres undefined),95%
16,COc1ccc(C)c2sc(N(Cc3cccnc3)C(C)=O)nc12,80%
17,Cc1cccc(NC(=O)c2cc3c(=O)n(Cc4ccco4)ccc3nc2C)c1,87%
18,CC(C)OCCCn1c(SCc2ccccc2C#N)nc2c(sc3ccccc32)c1=O,87%
19,CCOc1ccc(Cn2nnc3c(=O)[nH]c(C4CCN(C(=O)c5ccccc5)CC4)nc32)cc1,4% (active)
20,Cc1cccc(NC(=O)c2oc3ccccc3c2NC(=O)Cc2coc3ccc(C(C)C)cc23)c1,67%
21,Cc1cc(C)c(OCCOCCn2c(-c3ccc(Cl)cc3)nc3ccccc3c2=O)c(C)c1,43% (active)
22,CCOC(=O)c1c(C)n(-c2ccccc2)c2ccc(OC(=O)c3ccccc3)cc12,3% (active)
23,CCc1ccc(CNC(=O)c2cc3cc(S(=O)(=O)N4CCCCC4)ccc3n2C)cc1,60%

row,Compound,survival
1,Cc1ccc(C(=O)N(Cc2ccco2)Cc2sccc2C)cc1,44%
2,O=C(Cn1ncc2c([nH]c3ccccc32)c1=O)NCc1cccc(Cl)c1,20% (active)
3,CCSc1nnc2c(n1)OC(c1cc(OC)c(OC)c(OC)c1)Nc1ccccc1-2 (centres undefined),61%
4,O=C(Nc1nnc(S(=O)(=O)N2CCCc3ccccc32)s1)c1ccccc1,27% (active)
5,COc1ccc(OCc2ccc(-c3nc(C#N)c(N4CCC(C)CC4)o3)o2)cc1,54%
6,CCOc1ccc(NC(=O)CSc2cn(CCNC(=O)c3ccccc3F)c3ccccc23)cc1,71%
7,Cn1cc(S(=O)(=O)N2CCCCC2)cc1C(=O)N1CCN(c2ccc(F)cc2)CC1,55%
8,Cc1nc2nc(NC(=O)CC(C)C)[nH]n2c(=O)c1Cc1ccccc1,113%
9,COc1ccc(CCNC(=O)C(=O)NCC(c2ccc3c(c2)OCO3)N2CCOCC2)cc1 (centres undefined),32% (active)
10,CNC(=O)C(=O)NCC(c1ccc2c(c1)OCO2)N1CCOCC1 (centres undefined),89%
11,CC(C)Oc1ccc(CNC(=O)CCn2c(=O)c3cccn3c3ccc(F)cc32)cc1,48%
12,Cc1cc(Nc2ccccc2F)n2nc(-c3ccccc3)nc2n1,47%
13,OCCCn1c(-c2ccc(F)cc2)csc1=Nc1ccc(F)cc1,39% (active)
14,CC(C)CCOc1ccc(C(=O)Nc2sc3c(c2C#N)CCCCC3)cc1,127%
15,CCOc1ccc(NC(=O)CCNS(=O)(=O)c2cccc3nonc23)cc1,70%
16,Cc1ccc(NC(=O)CN2C(=O)c3ccccc3Sc3ccc(C(=O)N4CCOCC4)cc32)c(Cl)c1,-5% (active)
17,Cc1ccc(NC(=O)CC(C)S(=O)(=O)c2ccc3c(c2)NC(=O)CO3)cc1C (centres undefined),85%
18,N#C/C(=C(/O)CN1C(=O)c2ccccc2C1=O)c1nc2ccccc2[nH]1,76%
19,O=C(Nc1nc2c(F)cccc2s1)c1ccc(S(=O)(=O)N2CCCc3ccccc32)cc1,102%
20,CN1C(C(=O)Nc2cccc(O)c2)=CC(c2cccs2)=NS1(=O)=O,87%
21,CCCNC(=O)CN1C(=O)COc2ccc(S(=O)(=O)N3CCC(C)CC3)cc21,121%
22,CCN(CC)C(=O)Cn1cc(C(=O)C(C)C)c2ccccc21,87%
23,CCNC(=O)C1CCCN(c2nnc(C)c3c(C)n(-c4ccc(C)cc4)nc23)C1 (centres undefined),78%

row,Compound,survival
1,O=c1c(N2CCc3ccccc3C2)csc2ccc(Br)cc12,78%
2,COc1ccccc1CNC(=O)CCc1c(C)nc2cc(-c3ccccc3OC)nn2c1C,58%
3,CN1CCN(Cc2c(O)ccc3cc(-c4ccccc4)c(=O)oc23)CC1,105%
4,CN(C)S(=O)(=O)N1CCC(n2c(C(F)(F)F)nc3cccnc32)CC1,94%
5,O=S(=O)(c1ccccc1)n1nc(-c2ccc(Cl)cc2)nc1NCc1ccc(F)cc1,53%
6,CCOC(=O)c1ccc(NS(=O)(=O)c2ccc3c(c2)n(C)c(=O)n3C)cc1,96%
7,COc1ccc(-c2nc(CSCC(=O)N3CCN(c4ccccc4)CC3)c(C)o2)cc1,60%
8,CCOC(=O)c1ccccc1NC(=O)c1cn(CC(C)C)c(=O)c2cc(OC)c(OC)cc12,53%
9,Cc1ccc(F)cc1NC(=O)CSc1nc(-c2cccs2)cc(C(F)(F)F)n1,68%
10,O=C(Nc1nc2c(F)cc(F)cc2s1)c1ccc(S(=O)(=O)N2CCc3ccccc32)cc1,115%
11,CCOC(=O)c1ccccc1NC(=O)CSc1ccc(-c2sc(-c3ccccc3)nc2C)nn1,34%
12,CCc1ccccc1NC(=O)Cn1c(=O)n(C(C)C)c(=O)c2oc3ccccc3c21,66%
13,COc1ccc2c(c1)-c1nc(NC(=O)c3ccc(C)cc3)sc1CC2,5% (active)
14,Cc1ccc(CCNC(=O)CCCn2c(=O)c3cccn3c3ccc(F)cc32)cc1,33% (active)
15,O=C(NCc1ccccc1F)C1CCN(Cc2cc3ccccc3n2Cc2cccc(Cl)c2)CC1,78%
16,CC(C)c1ccccc1Oc1c(C(F)(F)F)oc2c(CN3CCN(C)CC3)c(O)ccc2c1=O,49%
17,COc1cccc(CNC(=O)CCc2c(C)c3cc4c(C)coc4c(C)c3oc2=O)c1,55%
18,CCCOc1ccc(N2CC(C(=O)Nc3cccc(Cl)c3Cl)CC2=O)cc1 (centres undefined),145%
19,COc1ccc(OCC(=O)NCCS(=O)(=O)N2CCN(c3cccc(Cl)c3)CC2)cc1,85%
20,CC(=O)Nc1ccc(C(=O)CSc2nnc3scc(-c4ccccc4)n23)cc1,89%
21,COc1cccc(CNC(=O)C2(c3cccs3)CCOCC2)c1,92%
22,COc1ccc(C(=O)NCCn2cc(SCC(=O)Nc3cccc(C)c3)c3ccccc32)cc1,60%
23,Cc1ccc2nc(-c3ccc(C)c(NC(=O)Cc4ccccc4)c3)oc2c1,77%

row,Compound,survival
1,Oc1ccc(NCc2ccccc2OCc2ccccc2Cl)cc1,52% (active)
2,Cc1ccc(-n2c(C)cc(/C=C(\C#N)C(=O)Nc3ccc(C)c(C)c3)c2C)cc1,48%
3,Cc1ccc(S(=O)(=O)N2CC=C(c3c(C)n(CC(=O)N4CCCC4)c4ccccc34)CC2)cc1C,72%
4,CCOC(=O)C1CCCN(C(=O)c2ccccc2NC(=O)c2nsc3ccccc23)C1 (centres undefined),130%
5,O=C(CCCn1c(=O)[nH]c2ccc(Br)cc2c1=O)N1CCN(c2cccc(Cl)c2)CC1,48% (active)
6,COc1ccc(Cl)cc1NC(=O)CSc1ccc(-c2sc(C)nc2C)nn1,105%
7,COc1ccc(-c2cc(C(F)(F)F)nc(SCCC(=O)Nc3cccc(OC)c3)n2)cc1,69%
8,COC(=O)C(C)Sc1nc2c([nH]c3ccccc32)c(=O)n1-c1ccc(OC)cc1 (centres undefined),64%
9,Cc1cccc(Oc2nc3c(c(=O)n(C)c(=O)n3C)n2C)c1,123%
10,Cc1ccc(C)c(CN2C(=O)CSc3ccc(C(=O)NCCc4ccc(Cl)cc4)cc32)c1,49%
11,O=C(CN1CCN(c2ccccn2)CC1)N(c1ccccc1)c1ccc2ccccc2c1,59%
12,Cc1ccc(OCC(O)Cn2c(=N)n(CCN3CCCCC3)c3ccccc32)cc1 (centres undefined),36% (active)
13,COc1ccccc1CCNC(=O)C1CCN(c2nc3ccccc3nc2C(F)(F)F)CC1,117%
14,CCN(CC)c1ccc(C(=O)Nc2ccc3nc(N(CC)CC)cc(C)c3c2)cc1,52%
15,COc1cccc(C(=O)N2CC(C)OC(C)C2)c1 (centres undefined),65%
16,Cc1ccc(S(=O)(=O)c2nc(-c3ccccc3)oc2N2CCCCCC2)cc1,22% (active)
17,Cc1ccc(NC(=O)NCCOCCn2c(=O)oc3ccccc32)cc1C,86%
18,CCN1CCN(Cc2c(O)ccc3oc(C)c(C(=O)Nc4ccc(C)cc4C)c23)CC1,92%
19,O=C(NCCn1cc(SCc2ccc(F)cc2)c2ccccc21)c1cccs1,50%
20,CCOc1ccccc1NC(=O)C(c1ccccc1)N1Cc2ccccc2C1=O (centres undefined),96%
